Assay [1] can be described thus: inhibitors of TNFa-induced NFkB p65 translocation, primary screen, imaging, HUVEC, MLSMR starter and 10KST1 sets (AID 438).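 For inhibition: signal is the nuclear over cytoplasmic p65 intensity ratio per well.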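 Note: compound added about 3h40 before a 20 min TNFalpha stimulation.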 To be noted: HUVEC TNFa-induced p65 nuclear translocation; cell count: measured here: nuclei count (cytotoxicity indicator), at 2.08 µM; inhibition: at 2 µM, stronger effect = higher value, 0% TNFa-plus-vehicle, 100% no-TNFa wells.
The nature of assay [2]: reduction of polyQ htt aggregates in cells – imaging, exon1htt(103Q)mCFP cells, high-content imaging, primary screen (AID 483;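 active = visual image review flags a hit and inhibition of aggregation exceeds 20%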;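 note: compound exposure lasted 3 days before fixation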;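 for nuclei count: percent of the per-plate median nuclei count of sample wells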). To be noted: exon1htt(103Q)mCFP cell line, aggregate imaging, at 2 µM; inhibition of aggregation: stronger effect = higher value; nuclei count: measured here: cell count, toxicity.
Assay [3] is described as follows: endothelial E-selectin expression blockers – imaging, HUVEC, immunofluorescence, MLSMR starter and 10KST1 sets, primary screen (AID 487;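 active = visually confirmed hit in the image check and inhibition above 20%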;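 for inhibition: signal is fraction of cell area covered by stained E-selectin grains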;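 for nuclei count: 100% = median nuclei count of all wells on the same plate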). To be noted: HUVEC TNFalpha-induced E-selectin immunofluorescence imaging, at 2 µM; inhibition: stronger effect = higher value; nuclei count: measured here: cell number, toxicity.
A short description of assay [4]: Primary imaging screen for DUSP6 inhibitors that restore phospho-Erk in transfected HeLa cells, chemical complementation (AID 609;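 active = compounds giving at least 50% inhibition in the cell-based MKP-3 phosphatase rescue imaging test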;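 for inhibition: phospho-Erk level distribution per well compared with pooled transfected vehicle control wells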). To be noted: HeLa MKP-3 transfected, phospho-Erk imaging KS statistic, at 10 µM, cells stimulated with TPA for 15 min.
For assay [5], the target named is Dual specificity protein phosphatase 6 (Homo sapiens) (UniProt Q16828). Described as above. To be noted: HeLa MKP-3 transfected, phospho-Erk imaging KS statistic; at 10 µM; stronger effect = higher value; cells stimulated with TPA for 15 min.
Assay [6] deals with Voltage-gated potassium channel subunit beta-2 (Rattus norvegicus) (UniProt P62483). The assay can be described thus: inhibitors of rat Kvbeta2 reductase activity – biochemical, NADPH fluorescence, primary screen (AID 622;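 active = fluorescence slope higher than the sample average by over 3 SD, cut at about -0.22 in these data, passing the limit was not always enough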;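 note: slope of raw intensity against log time taken from 70 to 1610 s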). To be noted: recombinant KvBeta, 4-cyanobenzaldehyde reduction, at 10 µM, stronger effect = higher value.
Assay [7] shares this target. The experiment in a line: enhancers of rat Kvbeta2 NADPH turnover – biochemical, NADPH fluorescence, primary screen (AID 623;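 active = NADPH fluorescence slope more negative than the mean of all samples by about 3 SD, 99.7% confidence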;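 note: fluorescence intensity change per second fitted from 20 to 320 s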). To be noted: Recombinant KvBeta, NADPH fluorescence decrease slope, 10 min; at 10 µM; stronger effect = lower value.
In assay [8] the target is Alpha-2C adrenergic receptor (Homo sapiens) (UniProt P18825). The assay can be described thus: compounds altering alpha2C-coupled GIRK flux – cell-based, HEK293 alpha2C/GIRK1/2, thallium flux, primary screen (AID 624;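 active = fluorescence slope after compound addition differing from the mean of all screened samples at 99.7% confidence, in either direction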;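 note: slope of fluorescence ratio to pre-addition baseline per second over 15 to 24 s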). To be noted: thallium flux BTC fluorescence, at 10 µM, actives lie on both sides.
Assay [9] can be described thus: inhibitors of larval lipid processing in zebrafish, primary screen, whole organism, PED6 fluorescence, gall bladder and intestine (AID 686;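 active = a full or partial loss of lipid-probe fluorescence in the fish gall bladder, intestine or both, judged by eye; inactive = no fluorescence loss, or compound toxic to the fish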;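 note: larvae 5 to 7 days old with five fish per well; signal comes from phospholipase A2 cleavage of quenched PED6 carried via bile; overnight exposure to compound and PED6 before scoring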). To be noted: Zebrafish larvae PED6 lipid processing, fluorescence scoring; screened at 20 µM (by protocol).
The nature of assay [10]: loss of swimming-algae plug formation – whole organism, Chlamydomonas reinhardtii, WT vs cilia-less mutant, absorbance, 96-well, primary screen (AID 463189;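 active = inhibition at or above 50% relative to wild type and mutant plate controls; inactive = inhibition below 50%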;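 note: 0% = wild type cc124 cells in DMSO and 100% = ciliumless bld1 mutant cells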). To be noted: Chlamydomonas reinhardtii gravitaxis, OD600 absorbance, 2 days; at 10 µM; stronger effect = higher value.
Assay [11] is described as follows: blockers of RIG-like receptor reporter activation – cell-based, Sendai virus stimulus, luciferase, 10K MLSCN set, TLR/RLR signaling modifier project, primary screen (AID 602276;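 active = inhibition at or above 50% at 10 µM; inactive = inhibition below 50%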;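 note: firefly luciferase from ISG56 promoter only with Renilla not read in this screen; 0% = Sendai virus plus DMSO and 100% = medium plus DMSO without virus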). To be noted: HEK293 RL24 IRF3 luciferase reporter, at 10 µM, stronger effect = higher value. On the technique in general: Reporter assays use an easily measured gene product as a stand-in for the process of interest.

The nature of assay [12]: TLR3 IRF3 reporter activation blockers – cell-based, poly I:C stimulus, luciferase, 10K MLSCN set, primary screen (AID 602277;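 active = inhibition of the reporter signal at or above 50%; inactive = inhibition below 50%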). To be noted: HEK293-TLR3 RL24 IRF3 luciferase reporter, at 10 µM, stronger effect = higher value.
The mark [13] stands for this setting: measured here: cell density z-score.
Setting [14] is: measured here: nuclear c-Myc green intensity z-score.
Where [15] appears, read: measured here: nuclear pErk red intensity z-score, stronger effect = higher value.

The source made the active and inactive calls.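 Rule for the calls, unless noted: active = inhibition above 20% together with a positive visual image hit; inconclusive = visual image hit but inhibition not above 20%; inactive = no visual image hit.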

Sequence of Alpha-2C adrenergic receptor (Homo sapiens) (P18825 whole entry, looked up): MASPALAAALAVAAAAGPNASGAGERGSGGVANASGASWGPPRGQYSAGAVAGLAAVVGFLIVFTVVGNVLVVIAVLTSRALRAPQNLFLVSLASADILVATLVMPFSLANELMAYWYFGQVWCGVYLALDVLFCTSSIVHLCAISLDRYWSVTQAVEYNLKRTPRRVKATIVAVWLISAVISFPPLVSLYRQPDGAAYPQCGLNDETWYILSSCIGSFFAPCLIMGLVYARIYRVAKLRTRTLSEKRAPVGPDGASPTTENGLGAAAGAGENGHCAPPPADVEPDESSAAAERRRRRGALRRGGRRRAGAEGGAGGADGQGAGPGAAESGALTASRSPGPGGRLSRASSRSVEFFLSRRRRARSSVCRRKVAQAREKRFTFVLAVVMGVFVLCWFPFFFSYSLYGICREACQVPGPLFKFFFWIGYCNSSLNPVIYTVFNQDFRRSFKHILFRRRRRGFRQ
Sequence of Dual specificity protein phosphatase 6 (Homo sapiens) (Q16828 whole entry, looked up): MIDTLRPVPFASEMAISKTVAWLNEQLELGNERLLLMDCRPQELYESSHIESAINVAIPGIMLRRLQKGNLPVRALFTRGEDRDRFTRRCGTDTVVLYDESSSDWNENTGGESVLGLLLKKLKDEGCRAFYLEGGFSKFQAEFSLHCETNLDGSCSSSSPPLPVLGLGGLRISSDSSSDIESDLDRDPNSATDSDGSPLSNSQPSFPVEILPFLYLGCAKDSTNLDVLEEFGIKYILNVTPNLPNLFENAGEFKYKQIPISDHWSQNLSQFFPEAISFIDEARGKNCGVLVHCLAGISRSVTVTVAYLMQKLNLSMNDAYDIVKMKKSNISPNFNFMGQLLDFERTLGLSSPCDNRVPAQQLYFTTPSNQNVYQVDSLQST
Sequence of Voltage-gated potassium channel subunit beta-2 (Rattus norvegicus) (P62483 whole entry, looked up): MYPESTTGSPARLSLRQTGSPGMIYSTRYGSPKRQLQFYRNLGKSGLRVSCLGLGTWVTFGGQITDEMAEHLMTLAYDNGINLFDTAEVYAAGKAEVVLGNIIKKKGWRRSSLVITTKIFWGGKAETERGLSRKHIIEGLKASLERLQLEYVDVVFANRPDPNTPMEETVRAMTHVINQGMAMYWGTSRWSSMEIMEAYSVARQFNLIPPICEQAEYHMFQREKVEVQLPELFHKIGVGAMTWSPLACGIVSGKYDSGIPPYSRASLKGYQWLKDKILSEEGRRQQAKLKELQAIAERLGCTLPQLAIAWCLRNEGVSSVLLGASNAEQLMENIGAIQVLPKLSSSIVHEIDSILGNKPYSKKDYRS

As for `COc1ccc(CCN2CCC(Nc3nc4ccccc4n3Cc3ccc(F)cc3)CC2)cc1`, the cell count in assay [1] stood at 525. For the same compound, the inhibition – broadly, the drop in the measured response relative to a control, in per cent – was -1.3% (inactive) in assay [1]; -28.6% (inactive) in [3]; 7.39% (inactive) in assay [5]; 133% (active) in [10]; -3.81% (inactive) in assay [11]; -23.6% (inactive) in [12]. Besides, the inhibition of aggregation in [2] was -3% (inactive). In addition, the nuclei count in assay [2] stood at 83.3%; in assay [3] it was 107%. The z-score is -0.393 in assay [4] (setting [13]), 1.49 in [4] (setting [14]) and 0.359 in assay [4] (setting [15]). The fluorescence slope in assay [6] is -0.513 (inactive). The NADPH fluorescence slope in [7] was -0.000106 (inactive). The slope in assay [8] is 0.00466 (inactive). Also, in assay [9], the compound was called inactive.
With `CCC(C)n1ncn(-c2ccc(N3CCN(c4ccc(OCC5COC(Cn6cncn6)(c6ccc(Cl)cc6Cl)O5)cc4)CC3)cc2)c1=O` (stereo not drawn), the cell count in [1] was found to be 587. Further, the inhibition is 3.2% (inactive) in assay [1]; -162% (inactive) in assay [3]; 1.38% (inactive) in assay [5]; 5.29% (inactive) in assay [10]; 33.8% (inactive) in assay [11]; 4.61% (inactive) in [12]. Moreover, the inhibition of aggregation in assay [2] is -63.7% (inactive). Also, the nuclei count in [2] stood at 140%; in assay [3], 121%. In addition, the z-score in assay [4] (setting [13]) is 0.653; in assay [4] (setting [14]), -0.579; in assay [4] (setting [15]), -0.684. Also, in assay [6], the fluorescence slope is -0.456 (inactive). The NADPH fluorescence slope in assay [7] is -5.2e-05 (inactive). Besides, the slope in assay [8] was 0.00423 (inactive). Besides, the compound was classed as inactive in [9].
On to `O=C(NCc1ccco1)c1cnn2c(C(F)(F)F)cc(-c3ccco3)nc12`, for which the cell count in assay [1] is 480. The inhibition was -4.4% (inactive) in [1]; -34.8% (inactive) in [3]; 11.3% (inactive) in assay [5]; -15.7% (inactive) in assay [10]; 16% (inactive) in assay [11]; 24.8% (inactive) in assay [12]. For the same compound, the inhibition of aggregation in assay [2] is -12.5% (inactive). The results for the nuclei count in assay [2] and in [3] were 95.1% and 118%, respectively. Also, the z-score was -0.634 in [4] (setting [13]), 0.493 in [4] (setting [14]) and -1.31 in [4] (setting [15]). Also, the fluorescence slope in assay [6] is -0.421 (inactive). Moreover, the NADPH fluorescence slope in [7] is -6.2e-05 (inactive). The slope in [8] is 0.00539 (inactive). Moreover, in [9], the result was inactive.
`Cc1ccc(-n2nc3cc(Cl)c(NC(=O)c4ccco4)cc3n2)cc1`: the cell count in [1] was found to be 566. The inhibition in assay [1] is -2.6% (inactive); in assay [3], -52% (inactive); in assay [5], -0.674% (inactive); in [10] it was 6.11% (inactive); in [11] it was -16.5% (inactive); in assay [12], -49.9% (inactive). Also, the inhibition of aggregation in assay [2] is -7.2% (inactive). For the same compound, the nuclei count was 112% in assay [2] and 137% in assay [3]. Also, the results for the z-score in assay [4] (setting [13]), in assay [4] (setting [14]) and in assay [4] (setting [15]) were -0.552, 1.17 and -0.609, respectively. Also, the fluorescence slope in assay [6] was -0.459 (inactive). In addition, the NADPH fluorescence slope in [7] was -5.2e-05 (inactive). Further, in assay [8], the slope is 0.00706 (inactive). In assay [9], the compound was classed as inactive.
As for `CC1(C)S[C@@H]2[C@H](NC(=O)C(C(=O)O)c3ccccc3)C(=O)N2[C@H]1C(=O)O` (stereo partly drawn), in assay [1], the cell count is 588. Moreover, the inhibition is -12.5% (inactive) in [1]; -51.3% (inactive) in [3]; 13.3% (inactive) in [5]; 37.9% (inactive) in assay [10]; -4.51% (inactive) in assay [11]; 13% (inactive) in assay [12]. The inhibition of aggregation in [2] is -7.6% (inactive). The nuclei count in [2] worked out at 99.1%; in assay [3] it was 138%. For the same compound, the z-score in [4] (setting [13]) is 0.424; in [4] (setting [14]), 0.193; in [4] (setting [15]), -0.471. The fluorescence slope in [6] is -0.487 (inactive). For the same compound, in [7], the NADPH fluorescence slope was -2.7e-05 (inactive). In addition, the slope in assay [8] was 0.00471 (inactive). The compound was called inactive in [9].
In the case of `COC(=O)[C@@H](N)Cc1ccc(O)cc1`, the cell count in assay [1] worked out at 550. Besides, the inhibition in assay [1] was -6.9% (inactive); in [3], -9.7% (inactive); in [5], 11.3% (inactive); in assay [10], 15.2% (inactive); in assay [11], 15.4% (inactive); in assay [12] it was 27.7% (inactive). Besides, the inhibition of aggregation in assay [2] was 4.1% (inactive). The nuclei count in [2] worked out at 91.1%; in [3] it was 107%. The z-score is -0.0639 in assay [4] (setting [13]), 0.189 in assay [4] (setting [14]) and 0.26 in assay [4] (setting [15]). In addition, the fluorescence slope in [6] was -0.496 (inactive). Further, in [7], the NADPH fluorescence slope is -7.7e-05 (inactive). The slope in [8] was 0.00529 (inactive). For the same compound, the compound was classed as inactive in assay [9].
`Cc1ccc(C2/C(=C(/O)c3cnn(-c4ccccc4)c3C)C(=O)C(=O)N2CCN2CCOCC2)o1` (stereo not drawn): the cell count in assay [1] was found to be 520. Also, the inhibition is -2.8% (inactive) in assay [1]; -56.6% (inactive) in assay [3]; -10.5% (inactive) in assay [5]; -18.9% (inactive) in assay [10]; -28.4% (inactive) in [11]; -75.5% (inactive) in assay [12]. The inhibition of aggregation in [2] was 10.2% (inactive). In addition, the results for the nuclei count in assay [2] and in assay [3] were 100% and 126%, respectively. In addition, the z-score in assay [4] (setting [13]) is -0.925; in [4] (setting [14]) it was 1.9; in assay [4] (setting [15]), -0.672. For the same compound, the fluorescence slope in assay [6] was -0.531 (inactive). Besides, in assay [7], the NADPH fluorescence slope is -4.5e-05 (inactive). Further, the slope in assay [8] is 0.00497 (inactive). Also, the compound was called inactive in [9].
As to `Cc1cc(C)c(C#N)c(SCc2[nH]nc3c2C(c2ccccc2)C(C#N)=C(N)O3)n1` (stereo not drawn), the cell count in assay [1] turned out to be 633. Further, the inhibition was -7.7% (inactive) in [1]; -6.9% (inactive) in [3]; -7.28% (inactive) in assay [5]; 31.6% (inactive) in assay [10]; 12.1% (inactive) in [11]; 20.3% (inactive) in assay [12]. The inhibition of aggregation in assay [2] is 5.8% (inactive). Also, the nuclei count was 104% in [2] and 114% in assay [3]. Besides, the values for the z-score in assay [4] (setting [13]), in [4] (setting [14]) and in assay [4] (setting [15]) were 0.152, -0.343 and 0.203, respectively. The fluorescence slope in assay [6] is -0.571 (inactive). The NADPH fluorescence slope in assay [7] is 2.5e-06 (inactive). Further, the slope in [8] is 0.00484 (inactive). In addition, the compound was called inactive in assay [9].
For the compound `COc1ccc(-c2nnc3sc(-c4c(OC)cccc4OC)nn23)cc1`, in assay [1], the cell count came to 498. The inhibition in assay [1] was -7.5% (inactive); in [3], -176% (inactive); in [5], -6.06% (inactive); in assay [10], 14.7% (inactive); in assay [11], 11.7% (inactive); in assay [12], 13% (inactive). Besides, in [2], the inhibition of aggregation was 26.2% (inactive). For the same compound, the nuclei count in assay [2] amounted to 28.4%; in assay [3] it was 131%. Moreover, the values for the z-score in assay [4] (setting [13]), in [4] (setting [14]) and in assay [4] (setting [15]) were -0.466, -2.13 and -0.0898, respectively. Further, the fluorescence slope in [6] was -0.435 (inactive). Besides, the NADPH fluorescence slope in assay [7] was -0.000139 (inactive). Also, in assay [8], the slope was 0.00691 (inactive). In addition, the result in assay [9] was inactive.

Source of the values: PubChem BioAssay.
